Results published in PubChem BioAssay (NCATS).
Records with an inconclusive call do not appear. Activity calls are given as the source filed them. Unless noted, the call rests on the fitted dose curve; in most records, active means well fitted curve in the direction sought with a large enough effect; inconclusive means small, poorly fitted or top-dose-only effect, or another doubt; inactive means no such curve, though single readings can be large; an effect the other way counts as inactive or inconclusive.

How the values were obtained:
[1] = qHTS to identify inhibitors of the type 1 interferon - major histocompatibility complex class I in skeletal muscle: primary screen against the NCATS Mechanism Interrogation Plate v5.0 (MIPE) Libary (AID 1347411); further: nearly all actives have a fitted effect of over 65% in size; further: potency means the concentration at half of the fitted maximal effect;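 on activity change, negative = inhibition: plate controls were vehicle for no effect and reference inhibitor for full effect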
In short: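 Immortalized human myoblasts (C25cl48) with HiBit knocked into endogenous HLA-B*08:01 were stimulated with 4 ng/ml IFN-beta and given compounds in 11-point 1:3 titration from 46 uM. After 24 h at 37 C, lytic HiBiT luminescence was read.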

[2] = Primary qHTS for inhibitors of nuclear receptor binding SET domain protein 2 (NSD2) in an isogenic RCH-ACV NSD2 p.E1099K mutant (9B) (AID 1645876); further: nearly all actives have a fitted effect of over 70% in size; further: potency means the concentration at half of the fitted maximal effect; on activity change, negative = viability loss: on the % scale 0 is the no-effect control and ±100 the full control effect
[3] = Primary qHTS for inhibitors of nuclear receptor binding SET domain protein 2 (NSD2) in an RCH-ACV wild type WT cells (2C) (AID 1645877); further: nearly all actives have a fitted effect of over 70% in size; further: potency means the concentration at half of the fitted maximal effect; on activity change, negative = cell killing: on the % scale 0 is the no-effect control and ±100 the full control effect
[4] = biological target: Glutathione peroxidase 1 (Homo sapiens) (UniProt P07203); experiment: Primary qHTS Assay for Inhibitors of Recombinant Selenoprotein Glutathione Peroxidase 1 (GPX1) (AID 1845191); further: nearly all actives have a fitted effect of over 65% in size
Sequence of Glutathione peroxidase 1 (Homo sapiens) (P07203 whole entry, looked up): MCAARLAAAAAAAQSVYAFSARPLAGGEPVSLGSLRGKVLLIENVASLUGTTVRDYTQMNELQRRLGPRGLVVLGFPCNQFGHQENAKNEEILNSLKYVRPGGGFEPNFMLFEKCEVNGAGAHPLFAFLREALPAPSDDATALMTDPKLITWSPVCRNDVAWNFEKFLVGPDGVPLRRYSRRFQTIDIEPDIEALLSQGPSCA
In short: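 Recombinant GPX1 (10 nM final) was preincubated with compound for 30 min at room temperature, then reacted with 1 mM GSH, 0.5 mM CHP, 0.5 mM NADPH and 100 nM glutathione reductase; NADPH fluorescence (340/450 nm) was read at 0 and 15 min.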

[5] = biological target: Phospholipid hydroperoxide glutathione peroxidase GPX4 (Homo sapiens) (UniProt P36969); experiment: Primary qHTS Assay for Inhibitors of Recombinant Selenoprotein Glutathione Peroxidase 4 (GPX4) (AID 1845192); conditions: outcome: dose series up to 50 µM unless noted; further: nearly all actives have a fitted effect of over 65% in size; further: potency means the concentration at half of the fitted maximal effect; on activity change, negative = inhibition: series mostly up to about 50 µM; on the % scale 0 is the no-effect control and ±100 the full control effect
Sequence of Phospholipid hydroperoxide glutathione peroxidase GPX4 (Homo sapiens) (P36969 whole entry, looked up): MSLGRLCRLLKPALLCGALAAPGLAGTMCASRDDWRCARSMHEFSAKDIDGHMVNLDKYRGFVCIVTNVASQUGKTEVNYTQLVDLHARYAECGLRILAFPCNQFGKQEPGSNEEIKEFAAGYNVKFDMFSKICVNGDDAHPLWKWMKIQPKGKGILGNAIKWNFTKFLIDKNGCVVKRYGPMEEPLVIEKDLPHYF
In short: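 GR-coupled readout: 100 nM GR, 1 mM GSH, 0.5 mM NADPH; NADPH fluorescence (ex 340/em 450 nm) read at t=0 and after 15 min RT. GPX4 200 nM, preincubated 30 min with compound; substrate 0.5 mM CHP.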

[6] = qHTS drug screen for cell cycle checkpoint inhibitors in PARPi-resistant BRCA-mutant ovarian cancer cell lines. (AID 1963452; calls by dose curve); conditions: PEO1/OlaR viability, CellTiter-Glo luminescence, 96 h, stronger effect = lower value
In short: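 PEO1, PEO4 and PEO1/OlaR ovarian cancer cells, 600 per well, exposed 96 h at 37C to a dilution series. Viability read by CellTiter-Glo luminescence, normalized to DMSO and empty wells; activity summarized as Z-AUC.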

[7] = measured here: PEO1 parental Z-AUC

| SMILES | Potency [1] | Potency [2] | Potency [3] | Potency [4] | Potency [5] | Z-AUC [6] | Z-AUC [6, 7] | Z-AUC ([6]; measured here: PEO4 Z-AUC) | activity change, negative = inhibition [1] | activity change, negative = viability loss [2] | activity change, negative = cell killing [3] | outcome [4] | outcome [5] |
| --- | --- | --- | --- | --- | --- | --- | --- | --- | --- | --- | --- | --- | --- |
| COc1nc(N)nc2c1ncn2C1OC(CO)C(O)C1O (stereo unspecified) | inactive | 5.25 µM (active) | 4.68 µM (active) | inactive | inactive | -0.613 (inactive) | -0.445 | -0.286 |  |  |  |  |  |
| O=C(NCc1ccc(S(=O)(=O)c2cccc(C(F)(F)F)c2)cc1)c1cnc2[nH]ncc2c1 | inactive | 0.0132 µM (active) | 0.0263 µM (active) | inactive | inactive | -2.19 (inactive) | -2.73 | -2.28 |  |  |  |  |  |
| Cn1ncc(NC(=O)c2nc(-c3c(F)cccc3F)sc2N)c1N1CC[C@@H](N)[C@H](F)CC1 | inactive | inactive | inactive | inactive | inactive | 0.883 (inactive) | 0.956 | 0.537 |  |  |  |  |  |
| N=C1CCCN1Cc1[nH]c(=O)[nH]c(=O)c1Cl | inactive | inactive | inactive | inactive | inactive | -0.424 (inactive) | 0.0295 | -0.23 |  |  |  |  |  |
| Cc1ccc(S(=O)(=O)Nc2cc(-c3ccc(C#N)s3)ccc2C)cc1 | inactive | 0.0468 µM (active) | 0.0417 µM (active) | inactive | inactive | -2.2 (inactive) | -2.3 | -2.13 |  |  |  |  |  |
| Cc1onc(-c2ccc(F)cc2)c1COc1ccc(C(=O)N2CCS(=O)(=O)CC2)cn1 | inactive | inactive | inactive | inactive | inactive | 0.971 (inactive) | 1.31 | 0.844 |  |  |  |  |  |
| C=CC(=O)N1CCC(C2CCNc3c(C(N)=O)c(-c4ccc(Oc5ccccc5)cc4)nn32)CC1 (stereo unspecified) | inactive | 14.8 µM (active) | 6.61 µM (active) | inactive | inactive | -0.181 (inactive) | -0.23 | -0.000619 |  |  |  |  |  |
| Cc1nc(NC(=O)N2CCC[C@H]2C(N)=O)sc1-c1csc(C(C)(C)C)n1 | inactive | 5.25 µM (active) | 4.68 µM (active) | inactive | inactive | 0.111 (inactive) | 0.231 | 0.403 |  |  |  |  |  |
| COCCNc1cc(NC(=O)N2CCCc3cc(CN4CCN(C)CC4=O)c(C=O)nc32)ncc1C#N |  |  |  |  |  | 0.715 (inactive) | 0.498 | 0.787 | -1.84% [at 8.44 µM] (inactive) | 3.8% [at 9.23 µM] (inactive) | 2.96% [at 9.23 µM] (inactive) | inactive [at 9.52 µM] | inactive [at 9.73 µM] |
| COc1cc2c(Oc3ccc4[nH]c(C)cc4c3F)ccnc2cc1OCC1(N)CC1 | inactive | 5.9 µM (active) | 3.72 µM (active) | inactive | inactive | 0.184 (inactive) | 0.236 | 0.196 |  |  |  |  |  |
| C=CC(=O)N1CCC(CNc2ncnc(N)c2-c2ccc(Oc3ccccc3)cc2)CC1 | inactive | 16.6 µM (active) | 5.9 µM (active) | inactive | inactive | 1.54 (inactive) | 1.18 | 1.23 |  |  |  |  |  |
| O=C(Nc1ccccc1)Nc1ccc(-c2ccc(C(=O)[C@@H]3CCC[C@H]3C(=O)O)cc2)cc1 | inactive | inactive | inactive | inactive | 12.8 µM (active) | 1.01 (inactive) | 0.577 | 0.797 |  |  |  |  |  |
| Cc1c(F)cccc1NC(=O)Nc1ccc(Cl)c(S(=O)(=O)[C@H]2CCCNC2)c1O | inactive | inactive | inactive | inactive | inactive | 1.68 (inactive) | 1.25 | 1.41 |  |  |  |  |  |
| NCC(=O)Nc1cncc(-c2nn3c(=O)cc(N4CCNCC4)nc3s2)c1 | inactive | inactive | inactive | inactive | inactive | 0.673 (inactive) | 0.487 | 1.13 |  |  |  |  |  |
| COc1ccc(Cl)cc1-c1cc(=O)[nH]c(=S)n1CC(N)=O | inactive | inactive | inactive | inactive | inactive | 0.0644 (inactive) | 0.00773 | 0.346 |  |  |  |  |  |
| COCCOC(=O)N1CCN(S(=O)(=O)c2cc(F)c(Oc3ccc(Cl)cc3)c(F)c2)C(C(=O)NO)C1 (stereo unspecified) | 18.6 µM (active) | 5.9 µM (active) | 4.68 µM (active) | inactive | inactive | -1.01 (inactive) | -1.23 | -1.17 |  |  |  |  |  |
| O=C(NCc1ccccc1)[C@H](Cc1ccccc1)NC(=O)[C@H]1O[C@@H]1C(=O)NCCc1ccc(O)cc1 | inactive | 23.5 µM (active) | 18.6 µM (active) | inactive | inactive | 1.49 (inactive) | 0.636 | 0.423 |  |  |  |  |  |
